Screening data: PubChem, National Center for Advancing Translational Sciences (NCATS)
FEN1 inhibitor = blocks human flap endonuclease 1; Potency, µM (doses to about 114 µM), inactives show at the highest dose activity change, negative = inhibition, hits mostly inhibitors; Recombinant FEN1 flap cleavage, fluorescence, 15 min; P39748; 0.35% of 390,000 active; AID 588795; note: % is set by controls: 0 for no effect and ±100 for the full control effect; nearly all actives have a fitted effect of over 65% in size
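Reaction started by adding substrate (50 nM final) to 10 nM enzyme after 15 min room-temperature compound preincubation. Reads at 0 and 15 min, with data normalized and fitted to a four-parameter Hill equation.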
Pol eta inh = DNA polymerase eta (human) inhibition. Q9Y253. recombinant Pol eta, fluorescent DNA replication assay. Potency, µM (doses to about 114 µM), for the others: at the highest dose activity change, negative = inhibition, hits mostly inhibitors. 1.2% of 390,000 active. AID 588591; note: % is set by controls: 0 for no effect and ±100 for the full control effect
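Fluorescent replication assay: 50 nM final substrate added after a 15 min room-temperature compound preincubation with 10 nM enzyme. Signal taken at 0 min and again at 10 min.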
Pol iota inh = inhibitors of human DNA polymerase iota. Q9UNA4. Pol iota fluorescent replication assay, 10 min. Potency, µM (highest dose often 115 µM), for inactives: at the top dose activity, negative = inhibition, hits mostly inhibitors. 1% of 390,000 active. AID 588590
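Fluorescent replication assay read twice, at 0 min and 10 min after adding 50 nM (final) substrate. Enzyme (10 nM) and compounds were first incubated 15 min at room temperature; enzyme-free buffer wells were negative controls.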
WRN inhibitor = inhibitors of human WRN helicase. Potency, µM (titrated, usually from 114 µM), for inactives: top-dose activity change, negative = inhibition, hits mostly inhibitors. 0.46% of 360,000 active. WRN helicase unwinding, fluorescent forked duplex, kinetic; note: % is set by controls: 0 for no effect and ±100 for the full control effect; nearly all actives have a fitted effect of over 55% in size
Target sequence (Q14191 whole entry, looked up): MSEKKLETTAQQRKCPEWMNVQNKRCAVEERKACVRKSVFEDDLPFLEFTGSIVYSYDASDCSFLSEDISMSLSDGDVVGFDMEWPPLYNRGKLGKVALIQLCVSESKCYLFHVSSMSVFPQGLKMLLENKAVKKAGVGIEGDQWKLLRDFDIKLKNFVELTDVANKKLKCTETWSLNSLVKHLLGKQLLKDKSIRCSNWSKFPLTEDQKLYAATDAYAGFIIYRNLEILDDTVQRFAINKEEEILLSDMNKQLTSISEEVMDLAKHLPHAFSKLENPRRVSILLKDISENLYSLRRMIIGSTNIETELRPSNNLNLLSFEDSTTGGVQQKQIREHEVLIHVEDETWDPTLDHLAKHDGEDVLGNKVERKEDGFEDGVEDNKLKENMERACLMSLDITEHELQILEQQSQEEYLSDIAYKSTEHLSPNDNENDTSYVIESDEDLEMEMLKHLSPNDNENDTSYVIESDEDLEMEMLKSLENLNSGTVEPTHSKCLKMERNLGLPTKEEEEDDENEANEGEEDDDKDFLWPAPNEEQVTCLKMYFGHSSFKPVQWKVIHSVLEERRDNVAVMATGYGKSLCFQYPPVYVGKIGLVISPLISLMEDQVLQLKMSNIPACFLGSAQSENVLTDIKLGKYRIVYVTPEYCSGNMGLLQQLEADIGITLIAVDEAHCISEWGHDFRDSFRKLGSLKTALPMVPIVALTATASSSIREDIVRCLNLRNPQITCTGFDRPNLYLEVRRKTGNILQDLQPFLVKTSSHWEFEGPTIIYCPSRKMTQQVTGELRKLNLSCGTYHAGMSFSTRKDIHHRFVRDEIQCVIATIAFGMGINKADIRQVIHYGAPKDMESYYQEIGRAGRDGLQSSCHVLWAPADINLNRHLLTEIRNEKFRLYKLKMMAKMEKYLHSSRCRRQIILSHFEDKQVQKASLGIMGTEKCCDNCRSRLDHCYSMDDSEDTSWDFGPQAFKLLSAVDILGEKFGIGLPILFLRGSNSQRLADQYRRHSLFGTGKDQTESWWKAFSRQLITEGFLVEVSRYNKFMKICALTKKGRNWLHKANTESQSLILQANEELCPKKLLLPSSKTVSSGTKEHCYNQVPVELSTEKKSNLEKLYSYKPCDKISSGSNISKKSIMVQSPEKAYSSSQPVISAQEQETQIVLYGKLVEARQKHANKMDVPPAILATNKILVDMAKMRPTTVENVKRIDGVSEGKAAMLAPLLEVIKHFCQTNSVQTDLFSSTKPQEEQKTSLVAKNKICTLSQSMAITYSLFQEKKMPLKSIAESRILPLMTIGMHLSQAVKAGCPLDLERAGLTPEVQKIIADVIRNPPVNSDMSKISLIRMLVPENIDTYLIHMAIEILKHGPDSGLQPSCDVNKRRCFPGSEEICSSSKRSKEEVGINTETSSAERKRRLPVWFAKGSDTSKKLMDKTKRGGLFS
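Fluorescence dequenching readout, ex 525 nm/em 598 nm, kinetic mode: forked duplex DNA (100 nM final) with adjacent fluorophore and quencher unwound by WRN (20 nM final) with 2 mM ATP. Compound preincubation 15 min, room temperature.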
POLB inh = DNA polymerase beta (human) inhibition; Pol beta primer extension/strand displacement, fluorescence kinetic; P06746; 1.3% of 340,000 active; Potency, µM (highest dose often 114 µM), for inactives: top-dose activity change, negative = inhibition, actives largely listed as inhibitors; AID 485314; note: % is set by controls: 0 for no effect and ±100 for the full control effect
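Kinetic readout of DNA synthesis with strand displacement by Pol beta. Compound and 10 nM enzyme sit 15 min at room temperature; 50 nM substrate starts the reaction, read immediately and at 10 min.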
POLK inh = blocks human DNA polymerase kappa activity; purified Pol kappa, fluorescent DNA synthesis assay, 10 min; Potency, µM (doses to about 107 µM), for the others: at the highest dose activity, negative = inhibition, most hits filed as inhibitors; 0.53% of 400,000 active; note: % is set by controls: 0 for no effect and ±100 for the full control effect
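Fluorescent qHTS in 1536-well format: enzyme (10 nM) and compound sat 15 min at room temperature before 50 nM substrate (final) was added. Signal taken at 0 and 10 min; no-enzyme buffer wells were negative controls.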
The depositor's hits bear a star; ? = inconclusive; . = no result shown; [ ] = another dose, or the depositor's remark. Only some compounds are listed: those with a hit (about 2.4% of all), similar ones and a draw of the others. Calls come from the whole dose curve; as a rule, active = well fitted curve in the direction sought with a large enough effect; inconclusive = small, poorly fitted or top-dose-only effect, or another doubt; inactive = no such curve, though single readings can be large; an effect the other way counts as inactive or inconclusive. Potency is the fitted concentration of half-maximal effect.

SMILES | FEN1 inhibitor | Pol eta inh | Pol iota inh | WRN inhibitor | POLB inh | POLK inh
O=C1Cc2cccc(=O)c(O)c2C(=O)O1 | . | 8.91µM* | . | -20.1% | . | .
C[n+]1cccc2ccc3c(c21)OC(N)=C(C#N)C3c1ccccc1 (stereo not drawn) | -10.1% | -3.2% | 17.8µM* | -4.7% | 3.4% | -15.7%
CC(C)(C)c1ccc(C(=O)Nc2nc3nc(-c4ccccc4)cc(=O)n3[nH]2)cc1 | 1.6% | -21.0% | ? | . | 44.7µM* | -15.8%
Cc1ccc(S(=O)(=O)Cc2ccc(C(=O)N3CCN(c4cc(C)ccc4C)CC3)o2)cc1 | -4.3% | -7.4% | ? | -16.6% | 39.8µM* | -24.9%
COc1ccccc1C1CC(=O)Oc2cc3c(cc21)OCO3 (stereo not drawn) | . | . | . | . | . | 14.1µM*
COc1cccc(NC(=O)Cc2ccccc2)c1 | -4.1% | -3.5% | 20.6% | 7.3% | 1.9% | 11.3%
CCC(=O)N(CCC(c1ccc(C)cc1)c1ccco1)Cc1ccco1 (stereo not drawn) | -20.4% | ? | 44.7µM* | ? | 25.1µM* | ?
COc1ccc2[nH]cc(CCNc3nc(-c4ccc(N(C)C)cc4)nc4ccccc34)c2c1 | . | . | . | . | . | -1.8%[60.1 µM]
Cc1cc2nc(/C(C#N)=C\c3ccc(-c4ccccc4C(=O)O)o3)[nH]c2cc1C | ? | 25.1µM* | ? | -15.3%[11.6 µM] | ? | ?
COc1cc2c(NC3CCN(C(C)C)CC3)nc(N3CCCN(C)CC3)nc2cc1OCCCN1CCCC1 | 22.4µM* | . | ? | . | . | -33.9%
O=C(Nc1ccc2nc(-c3cccs3)[nH]c2c1)c1ccco1 | -19.7% | ? | ? | -18.8% | 31.6µM* | -19.2%
O=S(=O)(c1ccc2ncccc2c1)N1CCN(c2nc(-c3cccs3)nc3ccccc23)CC1 | -10.6% | . | 1.9% | . | . | -9.9%
O=C1C=C(O)c2c(O)cccc2C1=O | . | . | . | . | 15.8µM* | .
Cc1c(C(=O)O)sc2nc(/C=C/c3cccc(F)c3)[nH]c(=O)c12 | ? | 79.4µM* | -4.6% | -3.4%[11.6 µM] | 44.7µM* | 9.4%
O=C(O)c1cc(Cl)c2c(c1)OCO2 | -15.7% | 22.4µM* | ? | -11.2% | ? | -39.4%
CCOc1ccc(N2C(=O)CSC2=S)cc1 | -4.4% | -8.7% | -20.1% | -1.9% | -3.1% | -2.4%
Cc1c(C(=O)Nc2ccc(F)cc2)cn2c(nc3ccccc32)c1C#N | 8.8% | -14.7% | 2.2% | -1.2% | -15.1% | -12.7%
CC1Cc2ccccc2N1S(=O)(=O)c1cccc(C(=O)N2CC(=O)Nc3ccccc32)c1 (stereo not drawn) | -8.4% | -13.8% | 10.7% | -5.4% | 39.8µM* | -14.2%
Cc1ccc(S(=O)(=O)NCC(=O)N(CC(=O)NCc2ccco2)Cc2ccco2)cc1 | -2.3% | 56.2µM* | ? | -7.5%[11.6 µM] | 1.3% | ?
O=C(NN=C1CCCCCC1)c1cc2ccccc2cc1O | -9.6% | -21.6% | 33.9% | 0.7% | 0.6% | -7.1%
Cc1oc(-c2ccc(Cl)cc2)cc1-c1nn2c(-c3ccco3)nnc2s1 | . | . | . | . | 20µM* | .
COc1cc(/C=C/C(=O)OCC(=O)NCc2ccco2)ccc1OC(F)F | -1.4% | -15.5% | 22.0% | -15.8% | 17.2% | -7.5%
S=c1[nH]nc(-c2ccncc2)n1Cc1ccco1 | -16.2% | -11.6% | -1.2% | 4.7% | 7.1% | 3.0%
CCCCCCc1cc2cc(-c3nnc(-c4ccccc4O)o3)c(=O)oc2cc1O | 4.9% | 1.78µM* | ? | -12.7% | ? | 0.1%
CC(=O)Nc1ccc(S(=O)(=O)Nc2ncccn2)cc1 | -15.9% | -5.7% | 17.9% | 2.4% | 0.4% | 7.5%
SMILES | FEN1 inhibitor | Pol eta inh | Pol iota inh | WRN inhibitor | POLB inh | POLK inh
CCCNC(=O)c1nnsc1S(=O)(=O)c1ccc(Cl)cc1 | -11.3% | 8.2% | 32.6% | 28.2µM* | 20.2% | -13.5%
CSc1cccc(NC(=O)Cn2nnc(C(=O)NCCc3ccccc3)c2N)c1 | 2.1% | -21.0% | 79.4µM* | . | 25.1µM* | -4.9%[60.1 µM]
Cc1ccc(C)c(NC(=O)CN2C(=O)CCc3ccccc32)c1 | -14.5% | -6.3% | 79.4µM* | . | 22.4µM* | ?
CCOCCCNC(=O)Cc1ccc(-n2c(CC)nc3cccnc32)cc1 | -1.6% | -18.5% | 25.3% | 1.7% | 21.7% | -2.0%
CCCN(C(=O)c1cc2c(=O)oc3ccccc3c2s1)c1ccccc1C | -1.9% | -15.9% | -7.1% | . | -0.3% | 6.4%
CCN(CC)c1cc(C)c2cc(NC(=O)c3ccc(OC)c(OC)c3)ccc2n1 | -3.2% | -19.7% | ? | . | 12.6µM* | ?
CCC1CN(C(=O)N2CCC(C(=O)NCc3cccc(F)c3)CC2)c2cc(C)ccc2O1 (stereo not drawn) | ? | -7.7% | 79.4µM* | . | -23.4% | ?
O=C(CSc1ncn(-c2ccccc2)n1)Nc1nc2ccccc2s1 | -12.7% | -17.4% | -16.4%[58.9 µM] | -1.9% | -22.0% | -11.6%
Cc1ccc(C2C(C#N)=C(N)SC(N)=C2C#N)c(C)c1 | -10.2% | 9.0% | 25.1µM* | -31.7% | -7.4% | -7.5%
Cc1ccc2c(c1)CCC2=O | ? | . | ? | . | . | -56.1%
COc1cc(/C=C2/C(=N)N3C(SC)=NSC3=NC2=O)ccc1OC(=O)c1ccco1 | 5.1% | -7.1% | ? | -31.0% | 2.9% | -14.9%
COc1cccc(-c2n[nH]c(=S)n2Cc2ccco2)c1 | -12.7% | 35.5µM* | ? | 4.6%[11.6 µM] | ? | -94.0%
CCCCCCCCCCCCCCCC[n+]1ccc(C)c2ccccc21 | 79.4µM* | . | -1.6% | . | . | -19.7%
COc1ccccc1NC(C)C(=O)c1c[nH]c2ccccc12 (stereo not drawn) | 4.9% | . | 21.3% | . | . | 5.8%
